Data as given in PubChem BioAssay (Tox21).
Results filed as inconclusive are left out. Calls of active or inactive are those of the source. Unless noted, calls follow the shape of the dose curve; as a rule, active = well fitted curve in the direction sought with a large enough effect in the repeat runs; inconclusive = weak or mixed curves; inactive = no such curve, though single readings can be large; an effect the other way counts as inactive or inconclusive.

Assays:
[1] = qHTS assay to identify aromatase inhibitors - cell viability counter screen (AID 743084);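 also: cells stimulated with testosterone during compound exposure; nearly all actives have a fitted effect of over 55% in size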
[2] = qHTS assay to identify small molecule that activate the aryl hydrocarbon receptor (AhR) signaling pathway - cell viability counter screen (AID 743086);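 also: HepG2 liver cells carrying the AhR DRE luciferase reporter; series mostly up to about 70 µM; nearly all actives have a fitted effect of over 45% in size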
Procedure, shortened: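 HepG2-AhR-luc (HG2L7.5c1) cells, 4000/well, were preincubated 5 h at 37C, exposed to compound in qHTS format for 24 hr at 37C, then given CellTiter-Fluor for 30 min; viability was read as fluorescence in the reporter wells.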

[3] = qHTS assay to identify small molecule antagonists of the peroxisome proliferator-activated receptor gamma (PPARg) signaling pathway - cell viability counter screen (AID 743194); also: nearly all actives have a fitted effect of over 55% in size; also: potency is read from the fitted curve at half-maximal effect
Procedure, shortened: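 PPARg-UAS-bla HEK293H cells were plated, rested 5 h at 37 C, then treated with compounds plus rosiglitazone (50 nM final) for 17 h at 37 C; viability was then read by CellTiter-Glo luminescence after 30 min at room temperature.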

[4] = qHTS assay for small molecule agonists of the antioxidant response element (ARE) signaling pathway - cell viability counter screen (AID 743203; calls by dose curve; also: nearly all actives have a fitted effect of over 55% in size; also: potency is read from the fitted curve at half-maximal effect)
Procedure, shortened: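 ARE-bla HepG2 cells were plated, rested 5 h at 37C/5% CO2, then exposed to compounds in DMSO for 16 h. Viability was read as CellTiter-Glo luminescence after 30 min at room temperature, in the same wells as the ARE screen.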

[5] = qHTS assay for small molecule activators of the heat shock response signaling pathway (AID 743210; active = well fitted activation curve with a large enough effect in the signal ratio in the repeat runs, with a control signal flat, not every such curve was filed as active; the % refers to the signal ratio;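 also: HeLa cells with beta-lactamase reporter driven by heat shock elements; series mostly up to about 63 µM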)
Procedure, shortened: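 Reporter gene assay: HeLa cells stably bearing an HSE-bla construct, compound treatment 5 h at 37 C, LiveBLAzer substrate 2.5 h at RT, fluorescence intensity.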

[6] = qHTS assay to identify small molecule agonists of the peroxisome proliferator-activated receptor delta (PPARd) signaling pathway - cell viability counter screen (AID 743211); also: nearly all actives have a fitted effect of over 55% in size; also: potency is read from the fitted curve at half-maximal effect
Procedure, shortened: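 In the same wells used for beta-lactamase reporter measurement, cytotoxicity is scored by CellTiter-Glo. HEK293H PPARd-bla cells receive compound for 17 h at 37C following a 5 h settling period.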

[7] = qHTS assay to identify small molecule antagonists of the peroxisome proliferator-activated receptor delta (PPARd) signaling pathway - cell viability counter screen (AID 743213); also: nearly all actives have a fitted effect of over 50% in size; also: potency is read from the fitted curve at half-maximal effect
Procedure, shortened: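 Viability counter-screen, qHTS format: PPARd-bla HEK293H, L165041 300 nM final, 17 h compound exposure at 37 C, CellTiter-Glo luminescence after 30 min RT.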

[8] = biological target: Bile acid receptor (Homo sapiens) (UniProt Q96RI1); test: qHTS assay to identify small molecule antagonists of the farnesoid-X-receptor (FXR) signaling pathway (AID 743217; active = well fitted inhibition curve with a large enough effect in the signal ratio in the repeat runs, not every such curve was filed as active; the % refers to the signal ratio)
Chain of Bile acid receptor (Homo sapiens) (Q96RI1 whole entry, looked up): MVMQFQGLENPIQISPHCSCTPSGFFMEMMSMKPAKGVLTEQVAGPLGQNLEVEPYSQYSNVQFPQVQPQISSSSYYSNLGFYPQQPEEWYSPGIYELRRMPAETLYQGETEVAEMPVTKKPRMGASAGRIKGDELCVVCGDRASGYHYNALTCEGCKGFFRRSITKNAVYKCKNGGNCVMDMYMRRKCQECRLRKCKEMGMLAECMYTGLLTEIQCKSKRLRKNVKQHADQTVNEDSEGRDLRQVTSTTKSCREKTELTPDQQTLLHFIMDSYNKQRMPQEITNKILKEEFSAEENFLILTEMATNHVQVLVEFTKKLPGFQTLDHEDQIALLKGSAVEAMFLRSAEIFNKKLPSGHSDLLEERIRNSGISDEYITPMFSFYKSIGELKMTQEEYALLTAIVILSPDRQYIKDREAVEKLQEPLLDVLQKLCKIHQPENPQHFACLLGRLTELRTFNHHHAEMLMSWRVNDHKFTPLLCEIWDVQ
Procedure, shortened: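 FXR-UAS-bla HEK 293T cells (beta-lactamase reporter) given compound plus chenodeoxycholic acid (50 uM final), 16 h at 37C. LiveBLAzer B/G FRET substrate added for 2 h at room temperature; fluorescence read.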

[9] = qHTS assay to identify small molecule agonists of the farnesoid-X-receptor (FXR) signaling pathway - cell viability counter screen (AID 743218); also: nearly all actives have a fitted effect of over 45% in size; also: potency is read from the fitted curve at half-maximal effect
Procedure, shortened: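 FXR-UAS-bla HEK 293T cells exposed to compounds for 16 h at 37C. Cytotoxicity read in the same wells by CellTiter-Glo luminescence after 30 min at room temperature, following the beta-lactamase FRET read.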

[10] = biological target: Bile acid receptor (Homo sapiens) (UniProt Q96RI1); test: qHTS assay to identify small molecule agonists of the farnesoid-X-receptor (FXR) signaling pathway (AID 743220; active = well fitted activation curve with a large enough effect in the signal ratio in the repeat runs, not every such curve was filed as active; the % refers to the signal ratio)
Procedure, shortened: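 Beta-lactamase reporter under UAS control in GeneBLAzer FXR HEK 293T cells (5000/well) measured with LiveBLAzer FRET substrate after 2 h at room temperature. Compound exposure lasted 16 h at 37C.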

[11] = qHTS assay to identify small molecule antagonists of the farnesoid-X-receptor (FXR) signaling pathway - cell viability counter screen (AID 743221; active = well fitted cell-killing curve with a large enough effect in the repeat runs, not every such curve was filed as active; also: nearly all actives have a fitted effect of over 50% in size)
Procedure, shortened: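 Here viability was scored by luminescence after CellTiter-Glo addition to wells already read for beta-lactamase. Prior treatment: compound plus CDCA (50 uM final), 16 h, 37 C, HEK 293T FXR-bla cells.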

[12] = biological target: Vitamin D3 receptor (Homo sapiens) (UniProt P11473); test: qHTS assay to identify small molecule agonists of the vitamin D receptor (VDR) signaling pathway (AID 743222; calls by dose curve)
Chain of Vitamin D3 receptor (Homo sapiens) (P11473 whole entry, looked up): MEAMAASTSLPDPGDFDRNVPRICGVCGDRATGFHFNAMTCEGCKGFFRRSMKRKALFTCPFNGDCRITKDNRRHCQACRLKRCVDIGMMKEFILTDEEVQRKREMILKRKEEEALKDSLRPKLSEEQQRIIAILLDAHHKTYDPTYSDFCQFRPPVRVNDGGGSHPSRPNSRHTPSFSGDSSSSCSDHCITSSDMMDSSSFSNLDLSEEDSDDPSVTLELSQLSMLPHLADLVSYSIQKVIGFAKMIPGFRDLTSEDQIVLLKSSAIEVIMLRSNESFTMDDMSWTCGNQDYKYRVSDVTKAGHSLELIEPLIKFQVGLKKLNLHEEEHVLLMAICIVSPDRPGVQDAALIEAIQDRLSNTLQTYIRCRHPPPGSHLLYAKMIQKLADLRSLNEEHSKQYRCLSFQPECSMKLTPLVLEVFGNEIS
Procedure, shortened: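 VDR-bla cells plated 4 h at 37 C, then exposed to compounds for 16 h at 37 C. Beta-lactamase reporter activity measured by fluorescence after 2 h room-temperature loading with LiveBLAzer B/G FRET substrate.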

[13] = biological target: Vitamin D3 receptor (Homo sapiens) (UniProt P11473); test: qHTS assay to identify small molecule antagonists of the vitamin D receptor (VDR) signaling pathway (AID 743223; active = well fitted inhibition curve with a large enough effect in the signal ratio in the repeat runs, not every such curve was filed as active; the % refers to the signal ratio)
Procedure, shortened: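 Inhibition of agonist-driven VDR signalling is scored in VDR-bla cells: 3 nM final 1alpha,25-dihydroxyvitamin D3 plus compound, 16 h at 37C, then beta-lactamase detection by FRET substrate fluorescence after 2 h.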

[14] = biological target: Peroxisome proliferator-activated receptor gamma (Homo sapiens) (UniProt P37231); test: qHTS assay to identify small molecule agonists of the peroxisome proliferator-activated receptor gamma (PPARg) signaling pathway (AID 743094; active = well fitted activation curve with a large enough effect in the signal ratio in the repeat runs, not every such curve was filed as active; the % refers to the signal ratio)
Chain of Peroxisome proliferator-activated receptor gamma (Homo sapiens) (P37231 whole entry, looked up): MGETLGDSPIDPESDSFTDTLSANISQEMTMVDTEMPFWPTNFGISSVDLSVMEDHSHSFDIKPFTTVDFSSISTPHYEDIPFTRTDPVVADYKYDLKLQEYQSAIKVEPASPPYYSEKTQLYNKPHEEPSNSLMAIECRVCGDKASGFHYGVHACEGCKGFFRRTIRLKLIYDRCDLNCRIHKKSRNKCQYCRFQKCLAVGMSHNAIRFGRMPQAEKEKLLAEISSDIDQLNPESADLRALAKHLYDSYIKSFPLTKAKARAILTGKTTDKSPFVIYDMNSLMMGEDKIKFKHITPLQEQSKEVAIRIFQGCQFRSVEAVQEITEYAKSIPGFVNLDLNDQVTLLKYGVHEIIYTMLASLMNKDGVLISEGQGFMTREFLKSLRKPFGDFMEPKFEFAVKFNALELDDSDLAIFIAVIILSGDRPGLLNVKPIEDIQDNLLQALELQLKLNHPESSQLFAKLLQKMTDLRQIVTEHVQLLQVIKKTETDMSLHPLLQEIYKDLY
Procedure, shortened: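 GeneBLAzer PPARg UAS-bla HEK293H cells were plated, rested 5 h, then exposed to compounds for 17 h at 37C. Beta-lactamase activity was read by LiveBLAzer B/G FRET substrate fluorescence after 1 h at room temperature.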

[15] = qHTS assay for small molecule activators of the heat shock response signaling pathway - cell viability counter screen (AID 743209); also: nearly all actives have a fitted effect of over 50% in size; also: potency is read from the fitted curve at half-maximal effect
Procedure, shortened: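 HSE-bla HeLa cells plated overnight, then exposed to Tox21 compounds (23 nL in DMSO) for 5 h at 37 C. After the bla reporter read, CellTiter-Glo was added in the same wells and luminescence read after 30 min at room temperature.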

[16] = biological target: Peroxisome proliferator-activated receptor delta (Homo sapiens) (UniProt Q03181); test: qHTS assay to identify small molecule agonists of the peroxisome proliferator-activated receptor delta (PPARd) signaling pathway (AID 743212; calls by dose curve)
Chain of Peroxisome proliferator-activated receptor delta (Homo sapiens) (Q03181 whole entry, looked up): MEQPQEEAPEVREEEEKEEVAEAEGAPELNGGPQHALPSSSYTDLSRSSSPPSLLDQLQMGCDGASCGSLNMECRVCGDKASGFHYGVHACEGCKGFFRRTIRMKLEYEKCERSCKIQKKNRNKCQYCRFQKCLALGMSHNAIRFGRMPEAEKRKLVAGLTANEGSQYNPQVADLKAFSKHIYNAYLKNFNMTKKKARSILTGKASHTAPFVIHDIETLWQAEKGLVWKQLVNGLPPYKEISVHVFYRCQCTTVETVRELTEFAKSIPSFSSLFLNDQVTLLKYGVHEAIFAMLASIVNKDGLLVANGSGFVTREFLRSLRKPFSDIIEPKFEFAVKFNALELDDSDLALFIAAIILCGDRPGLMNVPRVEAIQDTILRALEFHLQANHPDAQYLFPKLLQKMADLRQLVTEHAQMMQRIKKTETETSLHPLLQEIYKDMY
Procedure, shortened: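 A PPARd-bla HEK293H line with beta-lactamase under an Upstream Activator Sequence is treated with compounds at 37 C. Substrate loading for 2 h at room temperature precedes the fluorescence measurement.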

[17] = biological target: Peroxisome proliferator-activated receptor delta (Homo sapiens) (UniProt Q03181); test: qHTS assay to identify small molecule antagonists of the peroxisome proliferator-activated receptor delta (PPARd) signaling pathway (AID 743215; active = well fitted inhibition curve with a large enough effect in the signal ratio in the repeat runs, not every such curve was filed as active; the % refers to the signal ratio;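 also: cells stimulated with agonist L165041 at 300 nM final during compound exposure; series mostly up to about 62 µM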)
Procedure, shortened: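 PPARd-bla HEK293H cells (UAS-bla reporter) preincubated 5 h, then given compound plus 300 nM final L165041 agonist for 17 h at 37 C. Beta-lactamase activity read by LiveBLAzer B/G FRET substrate fluorescence after 2 h at room temperature.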

[18] = qHTS assay for small molecule agonists of the antioxidant response element (ARE) signaling pathway (AID 743202; active = well fitted activation curve with a large enough effect in the signal ratio in the repeat runs, not every such curve was filed as active; the % refers to the signal ratio)
Procedure, shortened: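 Compounds delivered in DMSO to ARE-bla HepG2 cells (2,000 cells/well, pre-incubated 5 h) and left 16 h at 37 C. LiveBLAzer B/G FRET substrate then added for 2 h at RT before fluorescence reading.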

[19] = biological target: Peroxisome proliferator-activated receptor gamma (Homo sapiens) (UniProt P37231); test: qHTS assay to identify small molecule antagonists of the peroxisome proliferator-activated receptor gamma (PPARg) signaling pathway (AID 743191; calls by dose curve; also: series mostly up to about 63 µM; nearly all actives have a fitted effect of over 30% in size)
Procedure, shortened: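 GeneBLAzer PPARg UAS-bla HEK293H cells carrying a UAS-driven beta-lactamase reporter were plated at 3000 cells/well, preincubated 5 h at 37C, then given compound for 17 h at 37C; LiveBLAzer B/G FRET substrate was read after 1 h at room temperature.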

Measured: Potency

O=C1c2cccc(O)c2C(=O)c2c(O)cc(CO)cc21
not listed: [14] | [15] | [16] | [17] | [18] | [19]
inactive: all other assays above

CC(Cc1cccc(C(F)(F)F)c1)NCCOC(=O)c1ccccc1 (centres undefined)
inactive: [14] | [16]
active: [3] 23.7 µM | [4] 23.7 µM | [15] 23.7 µM | [6] 21.1 µM | [7] 18.8 µM | [9] 21.1 µM

CCCCCOC(=O)c1ccc(O)cc1
not listed: [1] | [5] | [6] | [8] | [9] | [13] | [18] | [19]
inactive: all other assays above

Cc1nc2ccccc2n1Cc1ccc(Cl)cc1
inactive: [1] | [14] | [3] | [15] | [5] | [6]

CCCC(C)C
not listed: [1] | [7] | [8] | [9] | [10] | [19]
inactive: all other assays above

CC(=O)N(CC(=O)N(C)C)c1ccccc1
not listed: [1] | [2] | [8] | [9] | [14] | [18] | [19]
inactive: all other assays above

CC[C@@H]1C[C@H](N(Cc2cc(C(F)(F)F)cc(C(F)(F)F)c2)C(C)=O)c2cc(C(F)(F)F)ccc2N1C(=O)OC(C)C
not listed: [1] | [7] | [8] | [10] | [16] | [18]
inactive: all other assays above

Oc1ccc(Cc2ccccc2)cc1
inactive: [2] | [3] | [4] | [15] | [16] | [17] | [9] | [11] | [12]

CC1CCc2cc(F)cc3c(=O)c(C(=O)O)cn1c23 (centres undefined)
not listed: [1] | [12] | [13] | [14] | [17] | [19]
inactive: all other assays above

COc1cc(C(C)(C)C)c(O)c(C(C)(C)C)c1
not listed: [1] | [16] | [19]
inactive: all other assays above
